# Data as given in PubChem BioAssay (NCI).
# Compounds without any hit were thinned out: in the full panel of roughly 83,000, 20% have a hit.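 Testing used 96-well plates and a 48-hour single-concentration exposure. Example: -40 means 40% of the starting cells died.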 A number with no mark means an inactive call. The source made the active and inactive calls. Rule for the calls: active = growth percent below 10; inactive = the rest.
# Experiments:
# Test in all cases: NCI-60 one-dose screen, 48 h (100 = growth as untreated, 0 = no growth, -100 = all killed)
# Settings in all cases: 10 µM unless noted
# [1] = test system: SNB-75 CNS
# [2] = test system: SNB-19 CNS
# [3] = test system: U251 CNS
# [4] = test system: SK-MEL-5 melanoma
# [5] = test system: UACC-62 melanoma
# [6] = test system: LOX IMVI melanoma
# [7] = test system: SK-MEL-28 melanoma
# [8] = test system: PC-3 prostate
# [9] = test system: SK-MEL-2 melanoma
Compound,growth [1],growth [2],growth [3],growth [4],growth [5],growth [6],growth [7],growth [8],growth [9]
c1csc([C@@H]2C[C@@H]3Cc4ccc5ccccc5c4N2O3)c1,87.1%,97.5%,96.8%,101%,79.7%,98.9%,103%,,
C[N+]1(CCC[N+]2(C)C[C@@H]3[C@H](C2)[C@@H]2C=C[C@H]3C2)CCOCC1 (stereo partly drawn),103%,107%,109%,106%,97.7%,96%,109%,,
O=[N+]([O-])c1ccc(N/N=C/c2c(O)ccc3ccccc23)nc1,69.3%,62.7%,35.8%,40%,41.7%,21%,64.8%,,
COc1cc(C2=NN(C(C)=O)C(c3ccc(OC(C)=O)cc3OC(C)=O)O2)c(OC(C)=O)c2ccccc12 (stereo not drawn),50.4%,36.7%,15.7%,7.09% (active),,2.78% (active),23.7%,42.9%,24.9%
O=C1Nc2ccc(F)cc2/C1=C/c1nc(-c2ccc(F)cc2)n2ccccc12,93.6%,105%,83.5%,103%,97%,92.9%,112%,115%,132%
O=C1/C(=C/c2ccc([N+](=O)[O-])s2)Oc2ccc(Br)cc21,-16.1% (active),-15.3% (active),-87.9% (active),-89.1% (active),-83.4% (active),-75.6% (active),,-62.3% (active),-62.2% (active)
CCCOc1ccc2c(c1)CC[C@@H]1[C@@H]2CC[C@@]2(C)[C@H]1CC[C@]2(C)O,73.4%,94.3%,72%,92.7%,95.8%,65%,85.3%,,
O=C(C(Br)Br)C(Br)C(Br)c1ccccc1 (stereo not drawn),115%,112%,,99.3%,95.2%,53.3%,106%,101%,117%
Cc1ccccc1-c1cc(Cc2ccccc2O)c(=O)[nH]n1,106%,123%,103%,94.8%,95.3%,100%,131%,,
CC(=O)c1nc2ccccc2n1CCn1cc(CC(N)C(=O)O)c2ccccc21 (stereo not drawn),74.7%,92.6%,,96.1%,79.5%,89.4%,109%,,
ClC1=C(Cl)C(Cl)=C(Cl)C1=C/C=C/c1ccccc1,19.8%,,-93.3% (active),,-83.6% (active),-91.6% (active),-74.1% (active),,
CCC(O)C(C)(C)C (stereo not drawn),108%,109%,,113%,104%,93%,121%,108%,129%
Cc1cc(=O)n2n1-c1ccc(Cl)cc1NC(=O)C2,86.6%,97.5%,,97.5%,107%,98.6%,,89.8%,118%
O=C1C(Cl)=C(N=Nc2c(Cl)c(O)c3ccccc3c2O)C(=O)c2ccccc21,85.8%,66.3%,53.3%,53.1%,5.34% (active),43%,67.3%,,98.5%
CCOc1cc(-c2ccc[nH]2)[nH]c1/C=C1\N=C(C)C(C(=O)OC)=C1C,-65% (active),11.9%,-62.4% (active),-93% (active),-74.7% (active),-56.5% (active),-83.5% (active),,
O=C1OCCCCCCCCCC#Cc2ccccc21,88.7%,98.6%,115%,89%,99.2%,140%,110%,,109%
O[C@@H]1Cc2ccc3ccccc3c2N[C@H](c2ccoc2)C1,95.5%,102%,100%,92.8%,101%,92.7%,125%,,
COc1cc(C2NC(c3ccc(Cl)cc3)C(C)/C(=N/NC(N)=S)C2C)cc(OC)c1OC (stereo not drawn),81%,78.2%,,79.4%,94%,,108%,73.8%,83.6%
CCCCCCCCCCSc1ncnc2nc[nH]c12,,74.7%,68.8%,56.4%,69.9%,56.3%,116%,79.8%,101%
C[C@]12CC[C@@H]3c4ccc(O)cc4CC[C@H]3[C@@H]1CC[C@@H]2NS(=O)(=O)c1cccc(Br)c1,72.7%,95.2%,,61.3%,70%,,88.3%,38.7%,
CN(C)c1ccc(/C=C(\C#N)c2nc3ccccc3c(=O)[nH]2)cc1,113%,94.7%,77.4%,89.3%,94.8%,83.8%,110%,,36.5%
CCN(CC)CCNc1ccc(Cl)cc1Cl,98.5%,,102%,103%,112%,102%,118%,97.3%,108%

Compound,growth [1],growth [2],growth [3],growth [4],growth [5],growth [6],growth [7],growth [8],growth [9]
COc1ccc(/C=N\Nc2ccc([N+](=O)[O-])cn2)cc1OC,-0.426% (active),39.7%,-18.5% (active),85.5%,,68.7%,79.5%,,
COc1ccc2c(c1)[nH]c(=O)c1c3cc(OC)c(OC)cc3cn21,72%,31.3%,,-6.64% (active),48.9%,9.3% (active),61.1%,-90.8% (active),6.58% (active)
Oc1ccccc1C=Nc1ccccc1N=Cc1ccccc1O.[Cu+2],47.9%,91.7%,61.8%,24.1%,,47.6%,85.1%,,
COc1ccccc1[C@H]1c2[nH]c3ccccc3c2C[C@H]2C(=O)N(CCCCCCC(=O)NO)CC(=O)N12,-6.11% (active),67.3%,46.6%,26.6%,23.7%,32.7%,18.6%,,59.5%
COc1ccc(OC)c2c1[nH]c(=O)c1c3ccccc3cn21,-77.2% (active),-48.4% (active),-97% (active),-98.8% (active),-100% (active),-84.8% (active),-83.8% (active),,-56.8% (active)
COc1ccc(C(=O)COc2cccc(/C=C3\Oc4ccc5ccccc5c4C3=O)c2)cc1,44.8%,105%,84%,78.6%,76.4%,-80.4% (active),,,59.1%
O=C(Nc1ccc(Oc2ccc(NC(=O)Nc3ccc([N+](=O)[O-])cc3)cc2)cc1)Nc1ccc([N+](=O)[O-])cc1,42.6%,29.7%,17.6%,-76.1% (active),15.6%,12.4%,24.8%,,-27.5% (active)
COc1ccc(C2=NN(C(C)=O)C(c3cc(OC)c(OC)c(OC)c3)C2)cc1 (stereo not drawn),96.6%,90.7%,105%,92.6%,101%,90.6%,129%,,99%
Clc1nc(Cl)c2ncn(-c3ccccc3)c2n1,,103%,42.7%,78.6%,69%,0.438% (active),91.1%,95.7%,17.8%
O=C1CC(=O)N(c2ccccc2)O1,85%,110%,104%,97.6%,,89.5%,107%,,
CC(NC(=O)C(C)Oc1ccc(Cl)cc1Cl)C(=O)O (stereo not drawn),,96.2%,105%,101%,91.7%,,113%,102%,97.4%
CCOC(=O)c1c2c(c(C)n1Cc1ccccc1)-c1nc(N)ncc1CC2,90.3%,101%,106%,105%,77.2%,92.6%,128%,,125%
CCN(CC)CCCNCCCNc1cc(OC)cc2cccnc12,82.8%,,77.9%,92.1%,,80.3%,,82.4%,101%
CN1CCN(Cc2ccc(NC(=O)c3[nH]ncc3Nc3ccnc4ccnn34)cc2)CC1,63.2%,,62%,71.6%,67.7%,24.1%,65.6%,55.9%,60.6%
N=C(N)/N=C(\CCc1nc2ccccc2[nH]1)c1nc2ccccc2[nH]1,82.5%,93.6%,103%,98%,82.2%,85.4%,100%,,
O=C(N1CCC(CN=c2cc3n(-c4ccc(Cl)cc4)c4ccccc4nc-3cc2Nc2ccc(Cl)cc2)CC1)N1CC1,-60.6% (active),-67.7% (active),-62.5% (active),-97.6% (active),-77.5% (active),-67.5% (active),-90.8% (active),,-80.8% (active)
O=C1c2ccccc2C(=O)c2c1cccc2-n1nnc2ccccc21,90.8%,104%,,112%,103%,100%,118%,,79.3%
C=CCOc1ccc2c(c1)CC[C@@H]1[C@@H]2CC[C@@]2(C)[C@H]1CC[C@]2(C)O,93.3%,110%,74.7%,95.3%,85%,76.2%,97.2%,,
COc1ccc2nccc(/C=C/c3ccnc4ccc(OC)cc34)c2c1,102%,109%,107%,116%,,106%,,,112%
CN1C(=O)/C(=C/c2nc(-c3cccc(F)c3)n3ccccc23)c2ccccc21,,76.8%,56.7%,64%,71.3%,48.8%,89.1%,81.6%,68.2%
CCOC(=O)c1c(NC(=O)C2CCCCC2C(=O)O)sc2c1CCCC2 (stereo not drawn),97.3%,99.8%,,95.1%,,90%,110%,101%,107%
O=C1NCC(Nc2ccc(Br)cc2Cl)C(=O)N1 (stereo not drawn),91%,102%,123%,,101%,105%,,,
